Sampled rows, rich in hits. Any-hit rate of the full collection: about 17%.
TDP1 cell noCPT: qHTS for Inhibitors of human tyrosyl-DNA phosphodiesterase 1 (TDP1): qHTS in cells in absence of CPT. DT40 Tdp1-/- hTDP1 cells, no CPT, ATP luminescence, 48 h. Potency, µM (highest dose often 46.2 µM), actives largely listed as inhibitors. 420,000 compounds, 15% hits. AID 686978, 2013; also: nearly all actives have a fitted effect of over 55% in size
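A cellular qHTS used chicken DT40 cells lacking endogenous Tdp1 but carrying stably transfected human TDP1. Compounds were applied without camptothecin, and cell growth kinetics were judged by ATP-dependent luminescence after ≥48 hr.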
ClpP mod: qHTS Assay for Activators of ClpP. AID 651965, 2013. purified B. subtilis ClpP, FRET peptide cleavage, 20 min. Potency, µM (doses to about 57.5 µM). 340,000 compounds, 1.9% hits. ATP-dependent Clp protease proteolytic subunit (Bacillus subtilis (strain 168)), P80244; active = well fitted falling curve with a large enough effect; inconclusive = small, poorly fitted or top-dose-only effect; inactive = no such curve, though single readings can be large or run the other way; also: the source files actives as falling curves though it sought activators and does not explain the sign; nearly all actives have a fitted effect of over 65% in size
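ClpP 10 microg/mL final, pH 8 Tris/KCl buffer with BSA, glycerol, Tween-20; compound pinned in; FRET-FV substrate; RT 20 min; Ex320/Em430; ΔFRET vs ADEP 5.8 microM, DMSO, no enzyme.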
DT40 TDP1 CPT: qHTS for Inhibitors of human tyrosyl-DNA phosphodiesterase 1 (TDP1): qHTS in cells in presence of CPT; 420,000 compounds, 12% hits; Potency, µM (doses to about 46.2 µM), usual class: inhibitors; chicken DT40 Tdp1-/-;hTDP1 cells + 20 nM CPT, ATP luminescence, 48 h; also: nearly all actives have a fitted effect of over 55% in size
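Chicken DT40 Tdp1-/- cells stably complemented with human TDP1 were seeded at 400 cells/well in medium containing 20 nM camptothecin, exposed to pin-transferred compounds, and grown at 37 °C for at least 48 hr. Viability was read as ATP luminescence.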
TDP1 block: qHTS Assay for Inhibitors of Tyrosyl-DNA Phosphodiesterase (TDP1); Potency, µM (series often up to 130 µM), actives largely listed as inhibitors; 350,000 compounds, 0.28% hits; Tyrosyl-DNA phosphodiesterase 1 (Homo sapiens), Q9NUW8; recombinant TDP1, AlphaScreen DNA substrate cleavage; also: nearly all actives have a fitted effect of over 40% in size
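Enzyme-compound mixtures sat 15 min at room temperature, followed by a 5 min reaction with 15 nM final substrate and 10 min with AlphaScreen beads. Recombinant human Tdp1 was used at 1 nM final.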
A number is an active result; - = inactive; ? = inconclusive; . = no result shown; ! = not active in a repeat; [ ] = another dose, or the depositor's remark. Unless noted, calls follow the shape of the dose curve; as a rule, active = well fitted curve in the direction sought with a large enough effect; inconclusive = small, poorly fitted or top-dose-only effect, or another doubt; inactive = no such curve, though single readings can be large; an effect the other way counts as inactive or inconclusive.

SMILES	TDP1 cell noCPT	ClpP mod	DT40 TDP1 CPT	TDP1 block
CC(C)OC(=O)CSc1nc(N)c(C#N)c(-c2ccco2)c1C#N	?	20µM	-	-
Cc1ccc(CCNC(=O)Cn2ccc3cc(S(=O)(=O)N4CCCC4)ccc32)cc1	23µM	.	?	-
CCCCC(=O)Nc1ccc(C(=O)OCc2cc(=O)n3ccsc3n2)cc1	16µM	-	?	-
O=C(c1cc(-c2ccco2)nc2ccccc12)N1CCN(c2ccc(F)cc2)CC1	13µM	?	20.6µM	-
CCOC(=O)c1sc2nc3c(SCCC(=O)O)cc(C(=O)c4cc(OC)ccc4O)cn3c(=O)c2c1C	5.17µM	-	3.66µM	.
Cc1c(C(=O)Nc2ccc(F)cc2)oc2ccc(S(=O)(=O)N3CCCCCC3)cc12	18µM	-	18µM	-
COC(=O)c1ccc(NC(=O)c2c(NCc3ccc(C)o3)sc3c2CCCC3)cc1	?	-	15µM	-
O=C(CCNS(=O)(=O)c1ccc2c(c1)CCCC(=O)N2)Nc1cccc(Cl)c1	.	-	.	-
COc1ccc(Cl)cc1NC(=O)c1c(NCc2cccnc2)sc2c1CCCC2	15µM	-	23µM	-
CCc1ccc(NCCC(=O)c2ccc(Br)cc2)cc1	?	-	?	-
O=C(NNC(=S)Nc1ccc(C(=O)O)c(O)c1)c1ccncc1	-	.	-	.
Cc1cccc(NC(=O)CN(CCc2ccccc2)S(C)(=O)=O)c1	-	-	-	.
CCCCN(CC)C(=O)CSc1c2c(nc3ccc(Cl)cc13)CCCC2	16.4µM	-	7.31µM	-
Cc1cc(NS(=O)(=O)c2ccc(NC(=O)c3ccc([N+](=O)[O-])cc3)cc2)nc(C)n1	-	-	-	.
O=C(NC(=S)N1CCN(c2ccccc2)CC1)c1ccco1	?	-	-	-
Cc1nc(N/N=C/c2cccc([N+](=O)[O-])c2)cc(N2CCCCC2)n1	13µM	-	?	.
Cc1ccc(NC(=O)c2sc(Cl)nc2C)c(C)c1	-	-	-	-
O=C(CCN1CCN(c2ccc([N+](=O)[O-])cc2)CC1)c1ccc(Cl)cc1	4.6µM	.	3.7µM	.
Cc1nn2c(NCCN3CCOCC3)c3c(nc2c1-c1ccccc1)CCCC3	5.8µM	.	2.6µM	.
C/C(Cl)=C/Cc1c(C)[nH]c2ccc(C)cc2c1=O	-	-	-	-
C=CCNc1nc(-c2c(C)nc3ncccn23)cs1	-	.	-	.
CCCCN(C(=O)C(C)Oc1ccc(Br)cc1)c1c(N)n(Cc2ccccc2)c(=O)[nH]c1=O (stereo not given)	?	28.2µM	?	-
Cc1ccc(C)c(OCCC(=O)Nc2ccccc2C(=O)NC2CC2)c1	-	.	-	-
COC(=O)CCNC(=O)CCc1ccc(S(=O)(=O)N2CCCCCC2)cc1	-	-	-	-
Cc1nc(N2CCOCC2)c2nc(-c3ccccc3)n(CCCN3CCCCC3C)c2n1 (stereo not given)	.	.	.	-
SMILES	TDP1 cell noCPT	ClpP mod	DT40 TDP1 CPT	TDP1 block
CCC1CN(C(=O)N2CCC(C(=O)NCc3ccc(C)o3)CC2)c2cc(C)ccc2O1 (stereo not given)	?	-	16.4µM!	-
O=C(Nc1c(F)cc(F)cc1Br)c1cc(S(=O)(=O)N2CCN(c3ccccn3)CC2)ccc1F	25.9µM	-	?	-
CCCn1c(=O)c(C(=O)N/N=C/c2ccccc2F)c(O)c2ccccc21	-	.	-	-
Cc1ccc(C(=O)N2c3ccccc3Sc3ccccc32)cc1	-	-	-	.
COc1ccc2nc3cc(Cl)ccc3c(Nc3cc(C(C)C)c(O)cc3C)c2c1	?	.	23.1µM	-
Cc1cccc(NC(=O)c2cc3c(=O)n4cccc(C)c4nc3s2)c1C	2.31µM	-	1.84µM	-
COc1ccc(CNc2oc(/C=C/c3cccc(OC)c3)nc2C#N)cc1	23µM	-	23µM	-
OCCC1CN(C2CCC2)CCN1Cc1ccc(F)c(F)c1 (stereo not given)	-	-	-	-
C=CCn1c(=O)c2c(nc3n2CC(C)CN3CCc2ccccc2)n(C)c1=O (stereo not given)	?	-	?	-
CC(=O)Nc1nc(C)c(-c2csc(Nc3cccc(C(C)=O)c3)n2)s1	5.17µM	-	3.26µM	.
OC(c1ccccc1)(c1nc(-c2cc(F)cc(F)c2)cs1)C(F)(F)F (stereo not given)	?	-	?	.
CCc1ccc(NC(=O)CNC(=O)Cn2c(C)cc3ccccc3c2=O)cc1	-	-	-	-
COC1OC2COC(c3ccccc3)OC2C2OC(c3ccccc3)OC12 (stereo not given)	?	-	-	.
COc1ccc(CNC(=O)C[C@@H]2CC[C@@H](NS(=O)(=O)c3cccc(OC)c3)[C@@H](CO)O2)cc1	-	-	-	.
N#Cc1nc(COc2ccc(F)cc2)oc1NCCCn1ccnc1	?	-	-	-
Fc1cccc(F)c1/C=C/c1ccc2ccccc2n1	?	-	?	.
CC(C)c1cc(C(N)=O)c(NC(=O)c2cccc(COc3ccc(Cl)cc3)c2)s1	?	-	26µM	-
Cc1[nH]n(-c2nc(-c3cccc([N+](=O)[O-])c3)cs2)c(=O)c1C	21µM	-	?	-
CCc1c(C)nc2cc(-c3cccc(Br)c3)[nH]n2c1=O	1.5µM	-	4.6µM	.
CCCOc1ccc(OC(=O)c2sc3ncn(Cc4cccc(F)c4)c(=O)c3c2C)cc1	?	-	?	-
CC(=NNC(=S)N1CCN(c2ccccn2)CC1)c1ccccn1	16µM	-	18µM	.
COc1cc(Cl)ccc1OCc1cc(C(=O)N2CCCCC2c2cccnc2)no1 (stereo not given)	?	-	5.8µM	-
Cc1ccc(C(C[N+](=O)[O-])c2c(C)[nH]n(-c3ccccc3)c2=O)cc1 (stereo not given)	5.8µM	-	4.61µM	-
COc1cccc(-c2nc(CS(=O)(=O)CC(=O)Nc3c(C)cc(C)cc3C)c(C)o2)c1	23µM	-	18µM	-
Cc1cc(=O)[nH]c(-n2nc(C)cc2C)n1	23µM	-	23µM	-
CC1CCN(c2c(NCc3ccc(C(=O)N4CCc5ccccc54)cc3)c(=O)c2=O)CC1	5.8µM	-	5.17µM	-
O=C(C1=C[C@H](c2ccc3c(c2)OCO3)C[C@H](OCCCCO)O1)N1CCN(Cc2ccc3c(c2)OCO3)CC1	18µM	-	?	-
O=C(Nc1ccc([N+](=O)[O-])cc1)C(Cc1ccccc1)N1C(=O)c2cccc3cccc(c23)C1=O (stereo not given)	5.17µM	.	?	-
CC1COC(=O)O1 (stereo not given)	.	.	.	-
